Results published in PubChem BioAssay.
“And” between values parts separate entries of the source, which are not always exact repeats. Identical values can stand only once. The source made the active and inactive calls. Unless noted, the rule behind the calls is not given here.

Test system: not listed separately
Experiment: liver-stage malaria parasite growth inhibition, primary screen, cell-based, HepG2, luciferase luminescence, HepG2 viability (AID 624349; in the data active = parasite load remaining mostly below about 12%, no sharp cut-off; inactive = mostly above about 10%;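 note: 100% = mean of DMSO negative control wells on the same plate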)
Conditions: P. berghei liver stage in HepG2, luciferase luminescence, concentration not given here; parasite load remaining: stronger effect = lower value; viability: measured here: HepG2 viability without parasites

Structure (SMILES) | parasite load remaining | viability
O=C(O)/C=C/c1ccc(Cn2ccnc2)cc1 | 92.2% (inactive) and 85.3% (inactive) and 50.2% (inactive) | 79.5% and 65.9% and 102%
O=C(NCCO[N+](=O)[O-])c1cccnc1 | 31.4% (inactive) and 90.9% (inactive) and 44.6% (inactive) | 48.5% and 74.2% and 98.5%
Cc1nc2ccc(CN(C)c3ccc(C(=O)N[C@@H](CCC(=O)O)C(=O)O)s3)cc2c(=O)[nH]1 | 12.1% (inactive) | 89.6%
CCCN1CCCC[C@H]1C(=O)Nc1c(C)cccc1C | 68.8% (inactive) | 69.6%
COc1cc2c(cc1OC)C(=O)C(CC1CCN(Cc3ccccc3)CC1)C2 (stereo not given) | 49.6% (inactive) and 67.4% (inactive) | 93.5% and 63.1%
N#Cc1ccc(C(c2ccc(C#N)cc2)n2cncn2)cc1 | 127% (inactive) and 107% (inactive) and 48.7% (inactive) | 71.5% and 77.2% and 128%
Cc1[nH]cnc1CN1CCc2c(c3ccccc3n2C)C1=O | 109% (inactive) | 87.6%

Test system: not listed separately
Experiment: Cy5 fluorescence interference with SSB-bound oligo, artefact control for HCV NS3 helicase inhibitor project, biochemical, NIH Clinical Collection, E. coli SSB (AID 743268)
Conditions: not given

Structure (SMILES) | fluorescence ratio
CNNCc1ccc(C(=O)NC(C)C)cc1 | 1.04 (inactive)
Nc1nc2c(ncn2CCC(CO)CO)c(=O)[nH]1 | 1.05 (inactive)
O=C1CC2(CCCC2)CC(=O)N1CCNCC1COc2ccccc2O1 (stereo not given) | 0.98 (inactive)
Cn1nnc2c(C(N)=O)ncn2c1=O | 1.03 (inactive)
O=C1[C@H]2CCCC[C@H]2C(=O)N1CCCCN1CCN(c2nsc3ccccc23)CC1 | 1 (inactive)
O=C(O)CCNC(=O)c1ccc(N=Nc2ccc(O)c(C(=O)O)c2)cc1 | 0.93 (inactive)
CC(Oc1c(Cl)cccc1Cl)C1=NCCN1 (stereo not given) | 0.98 (inactive)
CN1CCN(C2=Nc3cc(F)ccc3Cc3ccccc32)CC1 | 0.91 (inactive)
COC(=O)C1=C(C)NC(C)=C(C(=O)OC(C)C)C1c1cccc2nonc12 (stereo not given) | 1.01 (inactive)
CCOc1cc(N)c(Cl)cc1C(=O)NCC1CN(Cc2ccc(F)cc2)CCO1 (stereo not given) | 0.99 (inactive)
O=c1c(-c2ccccc2)c1-c1ccccc1 | 0.98 (inactive)
O=C1Nc2ccc(Cl)cc2[C@@](C#CC2CC2)(C(F)(F)F)O1 | 0.99 (inactive)
Nc1nc(N)nc(-c2cc(Cl)ccc2Cl)n1 | 1.05 (inactive)
OCCOCCN1CCN(C2=Nc3ccccc3Sc3ccccc32)CC1 | 1.02 (inactive)
CC(=O)Nc1ccc(CC(=O)O)cc1 | 1.02 (inactive)
O=c1[nH]cnc2c1ncn2[C@H]1CC[C@@H](CO)O1 | 1.06 (inactive)
COC(=O)C1=C(C)NC(C)=C(C(=O)O[C@@H]2CCCN(Cc3ccccc3)C2)[C@@H]1c1cccc([N+](=O)[O-])c1 | 0.96 (inactive)
Cc1c(O)cccc1C(=O)N[C@@H](CSc1ccccc1)[C@H](O)CN1C[C@H]2CCCC[C@H]2C[C@H]1C(=O)NC(C)(C)C | 0.95 (inactive)
CCc1nn(CCCN2CCN(c3cccc(Cl)c3)CC2)c(=O)n1CCOc1ccccc1 | 0.98 (inactive)

Structure (SMILES) | fluorescence ratio
Nc1[nH]c(=O)ncc1F | 1.01 (inactive)
O=C1CCc2ccc(OCCCCN3CCN(c4cccc(Cl)c4Cl)CC3)cc2N1 | 1 (inactive)
COc1cc(C(=O)NC2CCCNC2)cc(OC)c1OC (stereo not given) | 1 (inactive)
COc1ccc(C(=O)NCc2ccc(OCCN(C)C)cc2)cc1OC | 1.04 (inactive)
COCc1c(C(C)C)nc(C(C)C)c(/C=C/[C@@H](O)C[C@@H](O)CC(=O)O)c1-c1ccc(F)cc1 | 1.03 (inactive)
CC(C)(C)C(O)/C=C/c1ccc2c(c1)OCO2 (stereo not given) | 0.94 (inactive)
Cc1ccnc2c1NC(=O)c1cccnc1N2C1CC1 | 1.05 (inactive)
CCOc1cc(CC(=O)N[C@@H](CC(C)C)c2ccccc2N2CCCCC2)ccc1C(=O)O | 1.02 (inactive)
Nc1c2c(nc3c1CCC3)CCCC2 | 0.99 (inactive)
CCOC(=O)OC(C)OC1=C(C(=O)Nc2ccccn2)N(C)S(=O)(=O)c2ccccc21 (stereo not given) | 0.97 (inactive)
CN1CCN(c2c(F)cc3c(=O)c(C(=O)O)cn4c3c2SCC4)CC1 | 1.04 (inactive)
Cc1nc2n(c(=O)c1CCN1CCC(c3noc4cc(F)ccc34)CC1)CCCC2 | 1.05 (inactive)
O=C(O)/C=C/c1ccc(Cn2ccnc2)cc1 | 1.05 (inactive)
O=C(NCCO[N+](=O)[O-])c1cccnc1 | 1.04 (inactive)
Cc1nc2ccc(CN(C)c3ccc(C(=O)N[C@@H](CCC(=O)O)C(=O)O)s3)cc2c(=O)[nH]1 | 0.88 (inactive)
CCCN1CCCC[C@H]1C(=O)Nc1c(C)cccc1C | 0.98 (inactive)
COc1cc2c(cc1OC)C(=O)C(CC1CCN(Cc3ccccc3)CC1)C2 (stereo not given) | 1.07 (inactive)
N#Cc1ccc(C(c2ccc(C#N)cc2)n2cncn2)cc1 | 1 (inactive)
Cc1[nH]cnc1CN1CCc2c(c3ccccc3n2C)C1=O | 0.99 (inactive)

Test system: Hepatitis C virus NS3 helicase
Experiment: HCV NS3 helicase inhibitors, primary screen, biochemical, fluorescence polarization, NIH Clinical Collection (AID 743270)
Conditions: NS3 helicase binding to Cy5-dT15 DNA, stronger effect = higher value, concentration not given here

Structure (SMILES) | inhibition
CNNCc1ccc(C(=O)NC(C)C)cc1 | 1.19% (inactive)
Nc1nc2c(ncn2CCC(CO)CO)c(=O)[nH]1 | 2.77% (inactive)
O=C1CC2(CCCC2)CC(=O)N1CCNCC1COc2ccccc2O1 (stereo not given) | -8.95% (inactive)
Cn1nnc2c(C(N)=O)ncn2c1=O | -5.94% (inactive)
O=C1[C@H]2CCCC[C@H]2C(=O)N1CCCCN1CCN(c2nsc3ccccc23)CC1 | 0.4% (inactive)
O=C(O)CCNC(=O)c1ccc(N=Nc2ccc(O)c(C(=O)O)c2)cc1 | -2.84% (inactive)
CC(Oc1c(Cl)cccc1Cl)C1=NCCN1 (stereo not given) | -8.08% (inactive)
CN1CCN(C2=Nc3cc(F)ccc3Cc3ccccc32)CC1 | -1.97% (inactive)
COC(=O)C1=C(C)NC(C)=C(C(=O)OC(C)C)C1c1cccc2nonc12 (stereo not given) | 6.73% (inactive)
CCOc1cc(N)c(Cl)cc1C(=O)NCC1CN(Cc2ccc(F)cc2)CCO1 (stereo not given) | 1.19% (inactive)
O=c1c(-c2ccccc2)c1-c1ccccc1 | -0.4% (inactive)
O=C1Nc2ccc(Cl)cc2[C@@](C#CC2CC2)(C(F)(F)F)O1 | 5.15% (inactive)
Nc1nc(N)nc(-c2cc(Cl)ccc2Cl)n1 | -1.19% (inactive)
OCCOCCN1CCN(C2=Nc3ccccc3Sc3ccccc32)CC1 | 1.98% (inactive)
CC(=O)Nc1ccc(CC(=O)O)cc1 | 0.4% (inactive)
O=c1[nH]cnc2c1ncn2[C@H]1CC[C@@H](CO)O1 | 1.19% (inactive)
COC(=O)C1=C(C)NC(C)=C(C(=O)O[C@@H]2CCCN(Cc3ccccc3)C2)[C@@H]1c1cccc([N+](=O)[O-])c1 | 3.56% (inactive)
Cc1c(O)cccc1C(=O)N[C@@H](CSc1ccccc1)[C@H](O)CN1C[C@H]2CCCC[C@H]2C[C@H]1C(=O)NC(C)(C)C | -4.36% (inactive)
CCc1nn(CCCN2CCN(c3cccc(Cl)c3)CC2)c(=O)n1CCOc1ccccc1 | -1.19% (inactive)

Structure (SMILES) | inhibition
Nc1[nH]c(=O)ncc1F | -6.73% (inactive)
O=C1CCc2ccc(OCCCCN3CCN(c4cccc(Cl)c4Cl)CC3)cc2N1 | 1.98% (inactive)
COc1cc(C(=O)NC2CCCNC2)cc(OC)c1OC (stereo not given) | 2.77% (inactive)
COc1ccc(C(=O)NCc2ccc(OCCN(C)C)cc2)cc1OC | 1.19% (inactive)
COCc1c(C(C)C)nc(C(C)C)c(/C=C/[C@@H](O)C[C@@H](O)CC(=O)O)c1-c1ccc(F)cc1 | -4.36% (inactive)
CC(C)(C)C(O)/C=C/c1ccc2c(c1)OCO2 (stereo not given) | -4.59% (inactive)
Cc1ccnc2c1NC(=O)c1cccnc1N2C1CC1 | 1.98% (inactive)
CCOc1cc(CC(=O)N[C@@H](CC(C)C)c2ccccc2N2CCCCC2)ccc1C(=O)O | 5.94% (inactive)
Nc1c2c(nc3c1CCC3)CCCC2 | 2.77% (inactive)
CCOC(=O)OC(C)OC1=C(C(=O)Nc2ccccn2)N(C)S(=O)(=O)c2ccccc21 (stereo not given) | -2.84% (inactive)
CN1CCN(c2c(F)cc3c(=O)c(C(=O)O)cn4c3c2SCC4)CC1 | -4.36% (inactive)
Cc1nc2n(c(=O)c1CCN1CCC(c3noc4cc(F)ccc34)CC1)CCCC2 | 3.56% (inactive)
O=C(O)/C=C/c1ccc(Cn2ccnc2)cc1 | -2.77% (inactive)
O=C(NCCO[N+](=O)[O-])c1cccnc1 | 1.19% (inactive)
Cc1nc2ccc(CN(C)c3ccc(C(=O)N[C@@H](CCC(=O)O)C(=O)O)s3)cc2c(=O)[nH]1 | -4.59% (inactive)
CCCN1CCCC[C@H]1C(=O)Nc1c(C)cccc1C | -5.46% (inactive)
COc1cc2c(cc1OC)C(=O)C(CC1CCN(Cc3ccccc3)CC1)C2 (stereo not given) | 1.98% (inactive)
N#Cc1ccc(C(c2ccc(C#N)cc2)n2cncn2)cc1 | 2.77% (inactive)
Cc1[nH]cnc1CN1CCc2c(c3ccccc3n2C)C1=O | -8.32% (inactive)
